From PubChem BioAssay
FLuc modulator: counter-screen for miR-21 project: firefly luciferase inhibitors or activators | hit rate 6.9% among 360,000 | AID 588342 | P08659 | purified FLuc, Km substrates, luminescence inhibition | Potency, µM (doses to about 57.5 µM), actives largely listed as inhibitors; further: nearly all actives have a fitted effect of over 55% in size
Target sequence (P08659 whole entry, looked up): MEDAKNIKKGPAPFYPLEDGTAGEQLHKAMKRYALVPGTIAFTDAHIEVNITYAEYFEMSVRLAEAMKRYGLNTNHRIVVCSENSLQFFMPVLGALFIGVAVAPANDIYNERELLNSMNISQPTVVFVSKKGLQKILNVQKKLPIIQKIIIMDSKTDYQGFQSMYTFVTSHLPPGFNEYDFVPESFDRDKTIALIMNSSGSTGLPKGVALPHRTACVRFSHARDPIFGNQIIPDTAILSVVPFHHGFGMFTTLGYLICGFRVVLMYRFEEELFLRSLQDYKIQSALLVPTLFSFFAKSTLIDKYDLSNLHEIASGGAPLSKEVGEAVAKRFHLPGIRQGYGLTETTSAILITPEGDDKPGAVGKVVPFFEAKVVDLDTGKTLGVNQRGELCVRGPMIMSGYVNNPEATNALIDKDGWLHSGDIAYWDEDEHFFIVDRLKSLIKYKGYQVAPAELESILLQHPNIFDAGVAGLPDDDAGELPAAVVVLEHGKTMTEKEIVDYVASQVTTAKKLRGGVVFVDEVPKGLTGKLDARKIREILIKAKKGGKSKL
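Purified P. pyralis luciferase (10nM final) with 10uM D-luciferin and 10uM ATP (Km levels) in 50mM Tris acetate pH 7.5, 10mM Mg acetate, 0.01% Tween-20, 0.05% BSA; qHTS 6-point titration, ~60 µM downward; luminescence read.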
NPC1 prom act: activates the NPC1 promoter. Huh7 NPC1 promoter luciferase reporter, 24 h. Potency, µM (highest dose often 9.22 µM), hits mostly activators. hit rate 2.4% among 320,000; further: nearly all actives have a fitted effect of over 60% in size
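Compounds in DMSO were transferred onto Huh7 NPC1-luciferase reporter cells pre-incubated 2 h; after 24 h at 37 °C, Amplite reagent was dispensed and luminescence recorded 10 min later.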
Rab9 prom act: activates the Rab9 promoter; Huh7 Rab9 promoter-luciferase reporter, luminescence, 24 h; Potency, µM (series often up to 9.22 µM), actives largely listed as activators; hit rate 2.8% among 320,000; AID 485297; further: nearly all actives have a fitted effect of over 60% in size
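Huh7 cells stably carrying Rab9 promoter–luciferase reporter, plated 1500 cells/well, compound added after 2 h and incubated 24 h at 37 °C; luciferase luminescence then read after 10 min with detection reagent.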
ELG1 genotox: induces genotoxicity in HEK293T cells with luciferase-tagged ELG1 | hit rate 1.3% among 330,000 | AID 504466 | Potency, µM (highest dose often 46 µM), usual class: activators | HEK293T ELG1-luciferase reporter, luminescence, 16 h; further: nearly all actives have a fitted effect of over 60% in size
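DMSO vehicle served as control against compound-treated ELG1-luciferase HEK293T cells; exposure lasted 16 hr at 37 °C and 5% CO2, followed by ONE-Glo luminescence detection after 30 min.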
SMN2 splice up: SMN2 splice variant enhancement; HEK293 SMN2-luciferase splicing reporter, luminescence, 30-36 h; hit rate 2.8% among 210,000; Potency, µM (titrated, usually from 46.1 µM), usual class: activators; further: nearly all actives have a fitted effect of over 55% in size
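HEK293 cells carry an SMN2 […]–luciferase reporter in which exon 7 inclusion puts luciferase in frame. Cells were plated 10-12 h before compound addition, then incubated 30-36 h at 37C. ONE-Glo luminescence was read; sodium butyrate at 4.5 mM final served as control.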
Luc counter: counter-screen: inhibitors of Kinase-Glo firefly luciferase | Q27757 | Kinase-Glo luciferase, ATP luminescence, 8 min | Potency, µM (series often up to 38.3 µM), hits mostly inhibitors | hit rate 0.28% among 200,000; further: nearly all actives have a fitted effect of over 60% in size
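Inhibition of Kinase-Glo luciferase light generation was assessed at 10 uM ATP in pH 7.2 imidazole buffer, with luminescence measured after eight minutes at ambient temperature.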
A number is an active result; [ ] = dose if it differs, or a comment. A selection: hits, their analogues and other compounds. The true share with any hit is near 7.3%. The call rests on the fitted dose curve; in most records, active means well fitted curve in the direction sought with a large enough effect; inconclusive means small, poorly fitted or top-dose-only effect, or another doubt; inactive means no such curve, though single readings can be large; an effect the other way counts as inactive or inconclusive.

For COc1cccc(C(=O)Nc2c(C(=O)N3CCN(c4ccc(F)cc4)CC3)oc3ccccc23)c1 the results were FLuc modulator inactive.
For CC(C)(C)c1ccc(NC(=O)Nc2ccc(F)cc2)cc1 the results were FLuc modulator 2.4µM, NPC1 prom act 1.8µM, Rab9 prom act 2.5µM, ELG1 genotox inconclusive, SMN2 splice up 13µM and Luc counter inactive.
For O=C(N/N=C/c1cccc([N+](=O)[O-])c1)C1COc2ccccc2O1 (configuration not stated) the results were FLuc modulator inactive, NPC1 prom act inactive, Rab9 prom act inactive and ELG1 genotox inactive.
`Cc1cc(C)nc(N2C(=O)CC(C(C)c3ccccc3)C2=O)n1` (configuration not stated) gave FLuc modulator inactive, NPC1 prom act inactive, Rab9 prom act inactive, ELG1 genotox inactive, SMN2 splice up inactive and Luc counter inactive.
`COC(=O)CN1C(=O)S/C(=C/c2cc(C)n(C)c2C)C1=O` gave FLuc modulator 9.5µM, NPC1 prom act 4µM, Rab9 prom act 3.5µM, ELG1 genotox inconclusive, SMN2 splice up inactive and Luc counter inactive.
Screening Cc1ccc(-n2nc(C)c3c(C(=O)NCc4ccc(F)cc4)cc(C)nc32)cc1 returned FLuc modulator inactive.
Screening Cc1ccccc1Nc1nc(N)nc(CSc2nc3ccccc3s2)n1 returned FLuc modulator inactive, NPC1 prom act inactive, Rab9 prom act inactive, ELG1 genotox inactive, SMN2 splice up inactive and Luc counter inactive.
CC1(C(=O)OCC(=O)Nc2ccccc2)CC1(Cl)Cl (configuration not stated) was read as FLuc modulator 17µM, NPC1 prom act inconclusive, Rab9 prom act inconclusive, ELG1 genotox inactive, SMN2 splice up inactive and Luc counter inactive.
Screening Cn1c(CO)cnc1SCc1ccc(Cl)cc1 returned FLuc modulator inactive, NPC1 prom act 3.5µM, Rab9 prom act inconclusive, ELG1 genotox inactive, SMN2 splice up inactive and Luc counter inactive.
`O=C(Nc1ccc(NC(=O)c2cccs2)cc1)c1ccccc1` gave FLuc modulator inactive, NPC1 prom act inconclusive, Rab9 prom act 4µM and ELG1 genotox inconclusive.
`Cc1ccccc1OCC(=O)Nc1ccc(-c2nc3cc(Cl)cc(Cl)c3o2)cc1` gave FLuc modulator inactive and SMN2 splice up inactive.
O=C(c1cccc([N+](=O)[O-])c1)N1CCOCC1 was read as FLuc modulator inactive, NPC1 prom act inactive, Rab9 prom act inactive, ELG1 genotox inactive, SMN2 splice up inactive[1.84 µM] and Luc counter inactive.
Cc1nc2cc(-c3ccccc3)nn2c(N)c1-c1ccccc1 was read as NPC1 prom act 1µM, Rab9 prom act 0.63µM and ELG1 genotox 1.8µM.
`O=C(CNC(=O)c1cccs1)Nc1ccc2c(c1)OCCO2` gave FLuc modulator 6.01µM, NPC1 prom act 1.26µM, Rab9 prom act 1.12µM and ELG1 genotox 1.64µM.
For CC(=O)Nc1ccc(NC(=O)CSc2ncc(C(=O)Nc3ccc(F)cc3)c(=O)n2C)cc1 the results were FLuc modulator inconclusive, NPC1 prom act inactive, Rab9 prom act inactive and ELG1 genotox inactive.
For COc1cc(NC(=O)CCc2c(C)nc3c4c(C)cc(C)nc4nn3c2C)cc(OC)c1 the results were FLuc modulator inactive and SMN2 splice up inactive.
Screening COc1cccc(NC(=O)Nc2cc(-c3cn4cccnc4n3)ccc2OC)c1 returned FLuc modulator 1.3µM and SMN2 splice up 8.9µM.
For CCN(CC(=O)Nc1c(F)cccc1F)C(=O)CNC(=O)c1ccc(C)s1 the results were FLuc modulator 15µM, NPC1 prom act inconclusive, Rab9 prom act inconclusive and ELG1 genotox inactive.
For Cc1cc(C)c2nc(NC(=O)c3ccco3)sc2c1 the results were FLuc modulator 0.54µM, NPC1 prom act 2.8µM, Rab9 prom act 0.56µM and ELG1 genotox 0.65µM.
Screening N#C/C(=N\Nc1ccc(Br)cc1)C(=N)N1CCOCC1 returned FLuc modulator inconclusive, NPC1 prom act 3.5µM, Rab9 prom act 4µM, ELG1 genotox inconclusive, SMN2 splice up inconclusive and Luc counter inactive.
`CCc1cccc(-n2c(C)nc3c(cnn3-c3ccc(C)c(C)c3)c2=O)c1` gave FLuc modulator inactive and SMN2 splice up inactive.
For Clc1cccc(CNc2ncnc3c2nc2n3CCCC2)c1 the results were FLuc modulator inactive.
C(=N\Nc1nc2ccccc2[nH]1)/c1ccc2ncccc2c1 was read as FLuc modulator 2.1µM, NPC1 prom act 1.4µM, Rab9 prom act 0.79µM and ELG1 genotox inactive.
`O=C(Nc1cnc2ccccc2c1)c1ccco1` gave FLuc modulator 7.6µM, NPC1 prom act 1.4µM, Rab9 prom act 0.63µM, ELG1 genotox inconclusive, SMN2 splice up 14µM and Luc counter inactive.
`COC(=O)c1cc2sc(Cl)cc2n1Cc1nc(-c2ccccc2F)oc1C` gave FLuc modulator inactive and SMN2 splice up inactive.
For Cc1cc(C)n2nc(C(=O)NCCc3ccccc3)nc2n1 the results were FLuc modulator inconclusive, NPC1 prom act inconclusive, Rab9 prom act inactive, ELG1 genotox 23µM, SMN2 splice up inactive and Luc counter inactive.
For CC(C)CC(=O)Nc1cc2nn(-c3ccccc3)nc2cc1Cl the results were FLuc modulator 1.51µM, NPC1 prom act 1.78µM, Rab9 prom act 1.41µM, ELG1 genotox 4.61µM, SMN2 splice up inconclusive and Luc counter inactive.
Screening CCOC(=O)C(CC)N1CCN(Cc2ccc(F)cc2)C(=O)C1=O (configuration not stated) returned FLuc modulator inactive.
`O=C(Nc1ccc(N2CCN(c3ccc(F)cc3)CC2)c(C(=O)O)c1)c1ccccc1F` gave FLuc modulator inactive.
`CCOC(=O)CNC(=O)O[C@@H]1Cc2cc(OC)ccc2O[C@H]1c1cccc(OC)c1` gave SMN2 splice up inactive and Luc counter inactive.
For CC(=O)N1CCCc2cc(S(=O)(=O)NCc3ccc(OC(C)C)cc3)ccc21 the results were FLuc modulator inactive.
